Screening data from PubChem BioAssay.
FGF22 binding – FGF22 (human) thermal shift binding. Q9HCT0. recombinant FGF22 thermal shift, SYPRO orange fluorescence; percent of sucrose octasulfate shift, DMSO zero. activity (Tm shift, normalised), % at 9.99 µM. 1.5% of 340,000 active;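 active = mean Tm shift, scaled 0 neutral to 100 positive control, at about 1.3% or above, every replicate too, limit read from the data; inconclusive = no clear call, values can overlap the other calls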
AF4-AF9 inh – inhibitors of human MLL-AF4/AF9 interaction | P42568 | AlphaScreen, biotin-AF4 peptide binding to FLAG-AF9 | inhibition, % at 10 µM | 0.47% of 350,000 active | AID 651704;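 active = every replicate reaching a set inhibition limit, whatever the replicate mean, cut at about 25% in these data; inconclusive = mean inhibition reaches that limit but some replicates miss it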;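 also: 0% = plate neutral control median and 100% = total signal loss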
Target sequence (P42568 whole entry, looked up): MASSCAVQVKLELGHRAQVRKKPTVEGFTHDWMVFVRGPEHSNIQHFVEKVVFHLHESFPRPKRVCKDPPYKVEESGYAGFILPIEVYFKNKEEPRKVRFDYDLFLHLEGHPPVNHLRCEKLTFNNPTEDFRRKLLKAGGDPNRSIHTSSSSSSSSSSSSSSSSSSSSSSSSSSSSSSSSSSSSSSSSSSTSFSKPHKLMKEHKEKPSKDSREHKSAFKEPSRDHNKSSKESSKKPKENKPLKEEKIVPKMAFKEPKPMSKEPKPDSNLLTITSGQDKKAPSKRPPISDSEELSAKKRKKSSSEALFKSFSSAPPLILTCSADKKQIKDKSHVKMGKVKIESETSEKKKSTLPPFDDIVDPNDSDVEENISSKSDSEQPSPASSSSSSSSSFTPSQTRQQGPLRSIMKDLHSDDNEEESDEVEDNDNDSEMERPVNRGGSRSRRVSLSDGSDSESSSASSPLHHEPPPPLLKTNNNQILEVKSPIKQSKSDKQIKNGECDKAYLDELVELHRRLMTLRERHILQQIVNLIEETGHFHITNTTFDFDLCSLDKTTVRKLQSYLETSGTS
MITF TRPM1 HTS – activators of MITF-driven TRPM1 promoter activity in SK-MEL-5 cells. SK-MEL-5 TRPM1-promoter luciferase, 24 h; % of positive control, neutral wells = 0. activation, % at 12.5 µM. 0.75% of 300,000 active;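 active = mean activation of at least 80% with every replicate also reaching 80%; inconclusive = mean reaches 80% but some replicate falls short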;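 also: 0% = neutral control wells and 100% = parthenolide positive control wells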
SMARCA2 activ – increases SMARCA2 function in MMTV reporter cells. MG213 cells, MMTV-luciferase reporter, dexamethasone, overnight. activation, % at 9.1 µM. 1% of 370,000 active. AID 652017; in the data active = activation above about 7.8%;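 also: 0% = vehicle wells and 100% = reference activator wells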
esBAF inh – SWI/SNF esBAF complex inhibition; AID 602393; 2% of 350,000 active; mouse ES cells, Bmi1-luciferase knock-in reporter, 24 h; 100% = twice the neutral-well signal; reporter increase, % at 12.5 µM; in the data active = activation above about 40%; inconclusive = no clear call, values can overlap the other calls;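 also: 0% = median of the plate's neutral control wells and 100% = double that signal; a rise in the Bmi1 reporter signal indicates esBAF inhibition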
Wnt bcat act – activates Wnt/beta-catenin signaling in a reporter cell assay. activator, plate reader. activation, % at 9.35 µM. 1.2% of 300,000 active. AID 743398; in the data active = activation above about 30%, passing the limit was not always enough; inconclusive = no clear call, values can overlap the other calls;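 also: 0% = neutral control wells and 100% = positive control wells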
* = called active by the depositor; u = inconclusive; x = no result given. An excerpt weighted towards active compounds, which were near 4.3% of everything screened.

SMILES	FGF22 binding	AF4-AF9 inh	MITF TRPM1 HTS	SMARCA2 activ	esBAF inh	Wnt bcat act
Oc1ccccc1/C=N/NC(=S)NC1CC2CC1C1C=CCC21 (stereo unspecified)	0.2	u	30.5	-0.5	56.8*	48.6*
COc1cc(COCC(O)CN2CCN(Cc3ccccc3)CC2)cc(OC)c1OC (stereo unspecified)	43.6*	-0.5	-6.2	-0.3	x	-0.6
CCc1ccc(CNCCNC(=O)c2ccco2)cc1	0.7	-2.0	-6.8	6.9	35.7	42.3*
O=C(C[C@H]1C[C@@H]2c3cc(NC(=O)c4ccc5c(c4)OCO5)ccc3O[C@@H]2[C@H](CO)O1)NCC1CC1	0.0	-2.1	x	x	-5.9	x
CC(=O)Nc1ccc(C=C(C#N)c2ccc(C)cc2)cc1	0.1	2.3	x	-0.3	u	47.3*
CCCNC(=O)N1C[C@H](C)[C@@H](OC)CN(C)C(=O)c2cc(NC(=O)CCC)ccc2OC[C@H]1C	-0.1	-1.1	x	x	-6.2	x
CC(C)(C)c1ccc(S(=O)(=O)NC(=O)C2(C)CCN2C(=O)Cc2ccc(Cl)cc2Cl)cc1 (stereo unspecified)	-0.2	-2.7	x	2.9	-4.7	1.3
CCNC(=O)c1ccc(C2SCC(=O)N2Cc2ccco2)cc1 (stereo unspecified)	x	x	-1.1	-1.6	-6.6	-0.9
CC1CCN(Cc2nc(-c3ccccc3)no2)CC1	x	x	x	5.1	54.9*	x
C(/C=C/c1ccco1)=N/N1CCN(c2ccccc2)CC1	x	x	113.0*	6.3	25.1	x
Cn1nc(C(C)(C)C)c([N+](=O)[O-])c1C(=O)N1CCOCC1	-0.1	2.8	-8.6	-1.6	-4.6	-1.2
O=C(c1ccccn1)N1C[C@H]2[C@@H](c3ccccc31)[C@@H](CO)N2C(=O)Nc1ccccc1	-0.1	0.3	x	x	-3.4	x
Cc1ccc(OCc2ccc(C(=O)O)o2)cc1C	0.0	1.6	18.7	7.5	u	29.8
S=c1[nH]c(-c2ccccc2)cs1	0.5	-4.8	21.2	-3.1	x	-0.3
CC(=O)Nc1cccc(-c2cnc(NC(C)=O)cn2)c1	-0.3	-2.5	x	3.6	u	6.7
COc1ccc(-c2nnc(N(C)C(=O)c3cccnc3)s2)cc1	x	x	35.8	4.8	36.5	41.0*
Cc1ccccc1Nc1nc(N)nc(COC(=O)c2ccccc2)n1	x	x	83.0*	5.3	x	x
COC(=O)c1cc(/C=C/c2ccccc2)on1	x	x	x	-1.5	-3.1	x
O=C(/C=C/c1ccc(Cl)cc1)NCCc1ccccc1	x	-1.2	44.4	5.0	37.2	11.8
CCCNC(=O)N(C)C[C@@H]1Oc2ncc(C3=CCCCC3)cc2C(=O)N([C@@H](C)CO)C[C@H]1C	0.1	-4.8	x	x	1.7	x
CCCNC(=O)Nc1ccc2c(c1)C(=O)N(C)C[C@H](OC)[C@H](C)CN(C(=O)CC)[C@@H](C)CO2	x	x	x	x	0.6	x
COC(=O)c1ccc(NC(=O)c2cc3sccc3n2C)cc1	x	x	30.1	6.2	55.0*	19.0
Cc1ccnc(SCC(=O)c2cccs2)n1	0.5	-3.9	93.2*	3.9	x	43.8*
COc1ccc(NC(=O)C(=S)NC2CCCCC2)cc1	0.0	-0.1	69.1	1.2	35.8	39.2*
CSc1ccccc1NC(=O)COC(=O)Cc1cccs1	43.2*	0.1	6.5	-3.8	x	-1.3
SMILES	FGF22 binding	AF4-AF9 inh	MITF TRPM1 HTS	SMARCA2 activ	esBAF inh	Wnt bcat act
C[C@H]1CCCCO[C@H](CN(C)C(=O)Cc2ccccc2)[C@@H](C)CN([C@@H](C)CO)C(=O)c2cc(NS(=O)(=O)c3cccs3)ccc2O1	-0.5	-0.4	x	x	-2.7	x
O=C(O)/C=C\c1cc2c(cc1[N+](=O)[O-])OCO2	0.3	-6.0	-4.1	-1.6	-1.7	-1.8
COC(=O)C[C@@H]1CC[C@@H]2[C@@H](COc3ccc(NS(=O)(=O)c4ccc(C)cc4)cc3C(=O)N2C)O1	-0.1	1.2	x	x	8.4	x
Cc1nn(-c2nc3ccccc3[nH]2)c(N)c1-c1ccccc1	x	x	68.5	2.8	x	54.8*
O=C(COc1ccccc1)Nc1ccc(NC(=O)c2ccco2)cc1	44.3*	-0.2	1.7	-2.8	x	-2.2
Nc1c(C(=O)c2ccc(Br)s2)oc2ccccc12	x	x	29.7	7.2	74.1*	35.3*
CCOc1cc(/C=N/Nc2nc(N3CCCCC3)nc(N3CCCCC3)n2)ccc1OC(=O)c1ccco1	43.0*	-2.4	9.1	1.8	4.9	-5.2
